Assay [1] concerns the target T1, Serine/threonine-protein kinase D2 (Homo sapiens) (UniProt Q9BZL6).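 Note: mean value of PRKD2 inhibition, from the GSK PKIS screening panel.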
T1 sequence (whole entry): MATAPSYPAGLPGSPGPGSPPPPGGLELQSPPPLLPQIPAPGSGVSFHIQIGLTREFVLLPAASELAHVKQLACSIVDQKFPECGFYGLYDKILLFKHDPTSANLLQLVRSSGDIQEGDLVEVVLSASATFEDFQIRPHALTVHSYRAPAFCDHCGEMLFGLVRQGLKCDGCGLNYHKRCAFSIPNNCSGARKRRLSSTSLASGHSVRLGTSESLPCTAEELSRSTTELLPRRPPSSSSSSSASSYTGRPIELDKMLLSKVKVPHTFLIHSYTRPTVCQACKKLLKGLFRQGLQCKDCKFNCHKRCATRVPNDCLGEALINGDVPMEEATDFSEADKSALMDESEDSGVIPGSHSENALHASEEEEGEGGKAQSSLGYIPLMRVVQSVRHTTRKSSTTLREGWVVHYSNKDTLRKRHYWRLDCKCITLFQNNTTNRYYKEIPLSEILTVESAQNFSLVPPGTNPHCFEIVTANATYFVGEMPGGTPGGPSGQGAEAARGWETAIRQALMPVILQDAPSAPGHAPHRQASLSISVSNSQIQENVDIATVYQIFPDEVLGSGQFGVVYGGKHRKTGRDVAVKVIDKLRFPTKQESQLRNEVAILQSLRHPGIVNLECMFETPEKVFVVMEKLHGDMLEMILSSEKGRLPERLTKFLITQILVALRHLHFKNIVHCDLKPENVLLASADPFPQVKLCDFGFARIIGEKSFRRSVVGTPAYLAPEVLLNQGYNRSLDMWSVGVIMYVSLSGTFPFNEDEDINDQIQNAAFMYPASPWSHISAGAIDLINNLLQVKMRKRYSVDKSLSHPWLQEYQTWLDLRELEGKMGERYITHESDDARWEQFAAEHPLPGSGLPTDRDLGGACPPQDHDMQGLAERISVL
The conditions noted are these: at 1 µM.

Assay [2] concerns the target T2, Serine/threonine-protein kinase D3 (Homo sapiens) (UniProt O94806).
T2 sequence (whole entry): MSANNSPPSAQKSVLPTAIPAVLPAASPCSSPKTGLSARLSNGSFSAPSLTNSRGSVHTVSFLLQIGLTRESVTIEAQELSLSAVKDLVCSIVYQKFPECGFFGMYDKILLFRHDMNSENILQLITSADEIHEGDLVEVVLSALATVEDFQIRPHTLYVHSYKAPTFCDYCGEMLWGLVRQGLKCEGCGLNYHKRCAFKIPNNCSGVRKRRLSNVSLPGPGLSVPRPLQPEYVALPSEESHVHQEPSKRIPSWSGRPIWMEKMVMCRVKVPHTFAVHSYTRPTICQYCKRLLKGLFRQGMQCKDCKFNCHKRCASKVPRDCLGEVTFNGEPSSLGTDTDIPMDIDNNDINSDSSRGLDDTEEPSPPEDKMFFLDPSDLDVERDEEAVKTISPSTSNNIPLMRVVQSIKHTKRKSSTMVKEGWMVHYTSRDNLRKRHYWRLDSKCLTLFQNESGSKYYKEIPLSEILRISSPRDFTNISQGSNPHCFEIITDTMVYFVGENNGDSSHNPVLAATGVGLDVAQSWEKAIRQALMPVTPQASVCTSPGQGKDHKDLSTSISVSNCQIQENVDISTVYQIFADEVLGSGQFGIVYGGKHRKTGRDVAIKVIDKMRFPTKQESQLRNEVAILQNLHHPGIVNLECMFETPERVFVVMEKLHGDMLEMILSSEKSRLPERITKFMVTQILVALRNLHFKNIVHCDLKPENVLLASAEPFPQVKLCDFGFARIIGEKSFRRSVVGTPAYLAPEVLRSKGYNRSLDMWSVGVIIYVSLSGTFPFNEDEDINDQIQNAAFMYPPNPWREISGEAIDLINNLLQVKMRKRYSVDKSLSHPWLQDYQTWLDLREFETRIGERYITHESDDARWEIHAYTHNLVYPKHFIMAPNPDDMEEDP
The conditions noted are these: at 0.1 µM.

Assay [3] has as its target T2, Serine/threonine-protein kinase D3 (Homo sapiens). Conditions: at 1 µM.
For assay [4], the target named is T3, cGMP-dependent protein kinase 1 (Homo sapiens) (UniProt Q13976).
T3 sequence (whole entry): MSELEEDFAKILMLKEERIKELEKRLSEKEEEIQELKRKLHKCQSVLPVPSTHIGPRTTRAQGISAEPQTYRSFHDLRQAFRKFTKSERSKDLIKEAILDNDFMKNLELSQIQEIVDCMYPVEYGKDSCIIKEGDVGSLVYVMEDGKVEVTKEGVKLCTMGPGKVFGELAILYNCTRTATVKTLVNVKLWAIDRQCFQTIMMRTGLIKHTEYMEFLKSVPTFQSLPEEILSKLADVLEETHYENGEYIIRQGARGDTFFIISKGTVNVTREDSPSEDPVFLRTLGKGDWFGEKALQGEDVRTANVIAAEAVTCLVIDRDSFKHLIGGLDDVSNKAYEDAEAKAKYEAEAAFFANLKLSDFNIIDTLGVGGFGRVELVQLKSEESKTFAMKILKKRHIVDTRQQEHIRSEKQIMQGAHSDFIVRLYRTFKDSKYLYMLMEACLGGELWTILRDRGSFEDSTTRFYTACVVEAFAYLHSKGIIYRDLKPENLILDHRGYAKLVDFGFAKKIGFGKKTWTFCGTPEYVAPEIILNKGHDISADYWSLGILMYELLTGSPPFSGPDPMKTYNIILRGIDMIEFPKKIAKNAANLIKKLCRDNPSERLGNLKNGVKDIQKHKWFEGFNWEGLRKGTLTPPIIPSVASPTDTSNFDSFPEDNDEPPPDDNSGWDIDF
Conditions: at 0.1 µM.

Assay [5] addresses T3, cGMP-dependent protein kinase 1 (Homo sapiens). The conditions noted are these: at 1 µM.
Assay [6] deals with T4, cGMP-dependent protein kinase 2 (Homo sapiens) (UniProt Q13237).
T4 sequence (whole entry): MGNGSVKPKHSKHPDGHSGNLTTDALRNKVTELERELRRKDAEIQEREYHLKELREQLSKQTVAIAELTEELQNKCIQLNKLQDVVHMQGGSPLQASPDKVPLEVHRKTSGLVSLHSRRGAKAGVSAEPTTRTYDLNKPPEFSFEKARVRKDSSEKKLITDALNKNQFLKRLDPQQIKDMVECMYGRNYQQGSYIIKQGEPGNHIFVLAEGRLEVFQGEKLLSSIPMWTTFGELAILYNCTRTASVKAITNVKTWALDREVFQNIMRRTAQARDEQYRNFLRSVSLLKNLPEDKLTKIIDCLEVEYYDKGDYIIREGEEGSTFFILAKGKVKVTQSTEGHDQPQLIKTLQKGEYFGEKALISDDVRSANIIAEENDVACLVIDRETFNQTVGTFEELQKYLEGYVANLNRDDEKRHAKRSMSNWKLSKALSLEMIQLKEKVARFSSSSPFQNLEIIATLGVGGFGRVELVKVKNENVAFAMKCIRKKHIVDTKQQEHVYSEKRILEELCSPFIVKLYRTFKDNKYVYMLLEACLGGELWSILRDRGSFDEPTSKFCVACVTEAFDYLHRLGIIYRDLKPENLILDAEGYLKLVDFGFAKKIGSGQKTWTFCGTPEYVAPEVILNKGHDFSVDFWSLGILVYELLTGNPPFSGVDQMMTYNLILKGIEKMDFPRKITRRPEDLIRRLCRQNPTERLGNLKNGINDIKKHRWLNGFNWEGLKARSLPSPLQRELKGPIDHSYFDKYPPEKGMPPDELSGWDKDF
Conditions: at 0.1 µM.

Assay [7] deals with T4, cGMP-dependent protein kinase 2 (Homo sapiens). Conditions: at 1 µM.
In assay [8] the target is T5, cAMP-dependent protein kinase catalytic subunit PRKX (Homo sapiens) (UniProt P51817).
T5 sequence (whole entry): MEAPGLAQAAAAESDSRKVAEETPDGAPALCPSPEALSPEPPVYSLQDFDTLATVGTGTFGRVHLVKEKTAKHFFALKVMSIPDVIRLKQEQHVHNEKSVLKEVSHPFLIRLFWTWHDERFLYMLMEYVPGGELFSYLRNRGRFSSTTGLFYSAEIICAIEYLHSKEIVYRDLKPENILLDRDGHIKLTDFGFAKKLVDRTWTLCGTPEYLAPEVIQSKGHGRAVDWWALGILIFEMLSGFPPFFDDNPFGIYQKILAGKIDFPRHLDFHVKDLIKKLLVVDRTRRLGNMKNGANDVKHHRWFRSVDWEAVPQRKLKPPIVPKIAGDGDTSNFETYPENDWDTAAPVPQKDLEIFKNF
The conditions noted are these: at 0.1 µM.

Assay [9] has as its target T5, cAMP-dependent protein kinase catalytic subunit PRKX (Homo sapiens). The conditions noted are these: at 1 µM.
The target in assay [10] is Rho-associated protein kinase 1 (Homo sapiens) (UniProt Q13464). Conditions: at 0.1 µM.
For assay [11] the target is unchanged. The conditions noted are these: at 1 µM.
The target in assay [12] is Rho-associated protein kinase 2 (Homo sapiens) (UniProt O75116). Conditions: at 0.1 µM.
Assay [13] has the same target. Conditions: at 1 µM.
Assay [14] deals with Ribosomal protein S6 kinase alpha-1 (Homo sapiens) (UniProt Q15418). Conditions: at 0.1 µM.
For assay [15] the target is unchanged. The conditions noted are these: at 1 µM.
Assay [16] concerns the target Ribosomal protein S6 kinase alpha-3 (Homo sapiens) (UniProt P51812). The conditions noted are these: at 0.1 µM.
Assay [17] has the same target. Conditions: at 1 µM.
Assay [18] addresses Ribosomal protein S6 kinase alpha-2 (Homo sapiens) (UniProt Q15349). The conditions noted are these: at 0.1 µM.
Assay [19] has the same target. The conditions noted are these: at 1 µM.
For assay [20], the target named is Ribosomal protein S6 kinase alpha-6 (Homo sapiens) (UniProt Q9UK32). The conditions noted are these: at 0.1 µM.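 Note: reported value is the mean inhibition of RSK4, from the GSK PKIS kinase inhibitor screen.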
Chain of Ribosomal protein S6 kinase alpha-6 (Homo sapiens) (Q9UK32 whole entry): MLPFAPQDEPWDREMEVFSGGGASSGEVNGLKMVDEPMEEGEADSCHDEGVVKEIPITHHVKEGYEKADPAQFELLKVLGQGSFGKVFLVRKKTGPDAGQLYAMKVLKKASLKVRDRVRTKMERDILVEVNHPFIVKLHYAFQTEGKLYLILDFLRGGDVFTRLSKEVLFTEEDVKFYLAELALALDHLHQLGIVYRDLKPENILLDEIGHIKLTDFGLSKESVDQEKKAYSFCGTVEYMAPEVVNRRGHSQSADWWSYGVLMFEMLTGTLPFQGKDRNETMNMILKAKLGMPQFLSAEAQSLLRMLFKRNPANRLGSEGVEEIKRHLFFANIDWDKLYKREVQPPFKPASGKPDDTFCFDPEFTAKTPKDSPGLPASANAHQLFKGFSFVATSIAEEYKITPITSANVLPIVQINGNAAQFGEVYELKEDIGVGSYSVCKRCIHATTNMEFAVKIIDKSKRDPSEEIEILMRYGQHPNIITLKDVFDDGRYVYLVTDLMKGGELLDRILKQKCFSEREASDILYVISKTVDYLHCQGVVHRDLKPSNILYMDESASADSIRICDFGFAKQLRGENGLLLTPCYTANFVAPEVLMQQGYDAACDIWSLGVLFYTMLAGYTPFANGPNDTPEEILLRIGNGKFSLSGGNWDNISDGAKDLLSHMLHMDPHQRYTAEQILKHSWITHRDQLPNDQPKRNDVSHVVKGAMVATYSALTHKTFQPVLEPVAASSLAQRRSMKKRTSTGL

Chain of Ribosomal protein S6 kinase alpha-1 (Homo sapiens) (Q15418 whole entry): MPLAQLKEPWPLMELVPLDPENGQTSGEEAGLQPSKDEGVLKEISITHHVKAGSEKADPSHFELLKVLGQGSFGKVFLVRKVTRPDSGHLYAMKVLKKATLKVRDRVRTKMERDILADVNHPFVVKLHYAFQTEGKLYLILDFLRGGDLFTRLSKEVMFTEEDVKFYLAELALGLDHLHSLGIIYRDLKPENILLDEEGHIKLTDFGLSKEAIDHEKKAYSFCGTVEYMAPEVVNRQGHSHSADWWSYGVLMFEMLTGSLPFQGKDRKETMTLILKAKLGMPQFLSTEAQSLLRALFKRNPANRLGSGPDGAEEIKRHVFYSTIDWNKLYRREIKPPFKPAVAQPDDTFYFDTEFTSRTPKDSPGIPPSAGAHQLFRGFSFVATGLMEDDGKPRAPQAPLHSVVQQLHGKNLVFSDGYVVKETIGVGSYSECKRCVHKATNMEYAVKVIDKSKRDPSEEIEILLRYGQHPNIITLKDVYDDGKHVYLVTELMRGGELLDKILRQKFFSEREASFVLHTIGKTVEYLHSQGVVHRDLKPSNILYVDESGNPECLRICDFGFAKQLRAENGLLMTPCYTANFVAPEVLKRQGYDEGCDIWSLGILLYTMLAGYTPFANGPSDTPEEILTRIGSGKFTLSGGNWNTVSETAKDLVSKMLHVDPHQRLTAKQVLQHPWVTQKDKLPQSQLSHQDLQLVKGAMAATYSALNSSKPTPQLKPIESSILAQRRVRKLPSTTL
Chain of Rho-associated protein kinase 2 (Homo sapiens) (O75116 whole entry, looked up): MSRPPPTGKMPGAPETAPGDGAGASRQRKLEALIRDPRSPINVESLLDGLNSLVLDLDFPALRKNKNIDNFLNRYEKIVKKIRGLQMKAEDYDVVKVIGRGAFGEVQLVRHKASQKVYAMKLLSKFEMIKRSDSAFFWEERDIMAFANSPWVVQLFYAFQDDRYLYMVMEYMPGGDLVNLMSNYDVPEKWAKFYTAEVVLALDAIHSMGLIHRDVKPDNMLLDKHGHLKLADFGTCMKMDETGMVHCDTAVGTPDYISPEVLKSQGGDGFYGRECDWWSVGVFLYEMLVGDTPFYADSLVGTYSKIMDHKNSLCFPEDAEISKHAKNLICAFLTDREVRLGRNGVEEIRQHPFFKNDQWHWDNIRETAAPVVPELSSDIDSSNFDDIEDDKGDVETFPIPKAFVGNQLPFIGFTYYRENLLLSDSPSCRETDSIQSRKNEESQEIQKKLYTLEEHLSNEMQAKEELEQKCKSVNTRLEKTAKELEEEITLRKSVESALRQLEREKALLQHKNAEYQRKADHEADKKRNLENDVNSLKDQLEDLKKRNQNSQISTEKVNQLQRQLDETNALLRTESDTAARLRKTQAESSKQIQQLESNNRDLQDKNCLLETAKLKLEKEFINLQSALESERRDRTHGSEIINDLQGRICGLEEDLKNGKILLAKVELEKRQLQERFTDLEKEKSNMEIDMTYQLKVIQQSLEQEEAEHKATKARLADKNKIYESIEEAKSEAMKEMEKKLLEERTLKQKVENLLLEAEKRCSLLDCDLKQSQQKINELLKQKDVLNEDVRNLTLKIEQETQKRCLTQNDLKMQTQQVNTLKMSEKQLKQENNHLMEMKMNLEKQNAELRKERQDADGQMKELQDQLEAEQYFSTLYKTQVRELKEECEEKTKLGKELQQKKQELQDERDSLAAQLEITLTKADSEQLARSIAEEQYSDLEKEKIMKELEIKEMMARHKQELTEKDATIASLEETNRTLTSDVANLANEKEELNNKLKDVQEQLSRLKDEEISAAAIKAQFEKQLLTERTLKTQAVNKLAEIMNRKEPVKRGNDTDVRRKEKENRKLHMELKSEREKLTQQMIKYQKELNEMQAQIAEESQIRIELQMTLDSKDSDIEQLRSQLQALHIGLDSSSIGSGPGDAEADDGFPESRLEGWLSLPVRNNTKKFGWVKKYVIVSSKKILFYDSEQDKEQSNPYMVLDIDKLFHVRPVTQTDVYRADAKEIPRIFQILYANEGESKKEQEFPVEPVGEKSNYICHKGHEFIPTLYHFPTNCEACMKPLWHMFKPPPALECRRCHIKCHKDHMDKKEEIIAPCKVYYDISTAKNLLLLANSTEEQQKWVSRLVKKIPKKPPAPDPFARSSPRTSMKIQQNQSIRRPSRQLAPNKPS
Chain of Rho-associated protein kinase 1 (Homo sapiens) (Q13464 2-1354 limits assumed): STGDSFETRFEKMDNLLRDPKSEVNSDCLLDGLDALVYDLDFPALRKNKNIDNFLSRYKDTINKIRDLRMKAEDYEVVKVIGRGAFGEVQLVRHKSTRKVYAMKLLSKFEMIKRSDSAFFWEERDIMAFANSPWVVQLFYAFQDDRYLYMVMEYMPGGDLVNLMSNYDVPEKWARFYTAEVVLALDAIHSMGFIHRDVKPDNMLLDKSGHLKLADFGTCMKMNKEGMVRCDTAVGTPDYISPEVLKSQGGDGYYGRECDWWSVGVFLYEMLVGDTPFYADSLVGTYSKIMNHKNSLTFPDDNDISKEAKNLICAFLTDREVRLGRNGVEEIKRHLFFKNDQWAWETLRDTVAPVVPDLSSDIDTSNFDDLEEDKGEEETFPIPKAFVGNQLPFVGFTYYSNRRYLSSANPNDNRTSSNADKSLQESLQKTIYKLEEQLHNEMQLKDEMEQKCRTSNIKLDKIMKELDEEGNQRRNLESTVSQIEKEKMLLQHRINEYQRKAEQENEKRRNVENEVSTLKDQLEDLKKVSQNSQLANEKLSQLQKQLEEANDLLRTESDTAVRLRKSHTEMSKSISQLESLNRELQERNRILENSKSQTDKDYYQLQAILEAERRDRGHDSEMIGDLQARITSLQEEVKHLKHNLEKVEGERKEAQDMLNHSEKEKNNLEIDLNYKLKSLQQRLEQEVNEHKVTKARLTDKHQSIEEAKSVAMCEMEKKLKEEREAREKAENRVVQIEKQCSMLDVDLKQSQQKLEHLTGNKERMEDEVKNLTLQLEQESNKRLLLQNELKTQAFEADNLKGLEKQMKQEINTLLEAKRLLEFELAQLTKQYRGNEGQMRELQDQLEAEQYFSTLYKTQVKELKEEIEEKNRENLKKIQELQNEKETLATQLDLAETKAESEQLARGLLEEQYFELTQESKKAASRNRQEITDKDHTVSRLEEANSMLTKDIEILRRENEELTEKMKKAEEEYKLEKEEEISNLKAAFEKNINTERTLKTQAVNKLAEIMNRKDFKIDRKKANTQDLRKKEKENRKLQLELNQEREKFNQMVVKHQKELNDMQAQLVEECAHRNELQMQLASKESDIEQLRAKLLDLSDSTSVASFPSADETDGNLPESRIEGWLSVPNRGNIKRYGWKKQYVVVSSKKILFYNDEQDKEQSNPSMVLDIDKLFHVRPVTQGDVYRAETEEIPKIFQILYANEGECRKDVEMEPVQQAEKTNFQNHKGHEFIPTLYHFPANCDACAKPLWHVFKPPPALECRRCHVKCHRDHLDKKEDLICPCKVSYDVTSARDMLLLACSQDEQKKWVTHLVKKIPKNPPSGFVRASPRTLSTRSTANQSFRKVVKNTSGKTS
Chain of Ribosomal protein S6 kinase alpha-3 (Homo sapiens) (P51812 whole entry): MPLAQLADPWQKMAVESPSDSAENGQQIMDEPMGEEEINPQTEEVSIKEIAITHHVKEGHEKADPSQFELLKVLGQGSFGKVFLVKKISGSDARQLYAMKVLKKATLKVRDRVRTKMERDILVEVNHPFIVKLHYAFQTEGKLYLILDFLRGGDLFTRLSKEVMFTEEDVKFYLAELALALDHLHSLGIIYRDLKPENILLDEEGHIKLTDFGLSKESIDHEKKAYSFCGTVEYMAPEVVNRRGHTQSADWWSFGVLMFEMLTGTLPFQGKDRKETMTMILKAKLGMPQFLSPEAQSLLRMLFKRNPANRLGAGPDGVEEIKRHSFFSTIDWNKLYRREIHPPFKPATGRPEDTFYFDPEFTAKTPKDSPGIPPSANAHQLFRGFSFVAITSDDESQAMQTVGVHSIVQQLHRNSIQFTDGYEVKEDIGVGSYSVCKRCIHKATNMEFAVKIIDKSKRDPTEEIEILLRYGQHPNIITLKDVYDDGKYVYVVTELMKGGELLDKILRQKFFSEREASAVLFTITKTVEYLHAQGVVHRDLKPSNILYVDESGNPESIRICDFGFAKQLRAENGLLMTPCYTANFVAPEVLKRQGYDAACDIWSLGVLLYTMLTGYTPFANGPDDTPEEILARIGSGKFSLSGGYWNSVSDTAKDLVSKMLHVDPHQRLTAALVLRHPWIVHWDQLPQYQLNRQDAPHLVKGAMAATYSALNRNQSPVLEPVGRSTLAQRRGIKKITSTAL

Take `NC(=O)c1cccc(Nc2nccc(Nc3cccc4[nH]ncc34)n2)c1`: the inhibition – broadly, the change of the read-out against control, counted positive when it falls – in assay [1] is 5%; in assay [2], -3.05%; in [3] it was 4.5%; in [4], -0.53%; in assay [5], 5.24%; in assay [6], 0.86%. Besides, the inhibition in assay [7] is 7.93%; in assay [8] it was 7.81%; in assay [9], 9.23%; in assay [10] it was 0.94%; in assay [11] it was 7.57%; in assay [12], 1.22%. Moreover, the inhibition in assay [13] is 13.4%; in [14], -0.17%; in assay [15] it was 7.69%; in assay [16] it was -0.11%; in [17] it was 8.36%; in assay [18], -1.89%. Further, the inhibition in assay [19] is 2.72%; in assay [20] it was 0.56%.

Consider `Cc1ccc(NC(=O)c2ccnc(N3CCCC3)c2)cc1-c1ccc(C(=O)NCC2CC2)cc1`, for which the inhibition in [1] stood at 9.48%; in assay [2], 3.21%; in assay [3], 10.1%; in assay [4] it was 2.12%; in [5] it was 6.39%; in assay [6], 3.92%. The inhibition is 6.54% in [7]; 1.47% in assay [8]; 2.53% in [9]; 10% in assay [10]; 7.68% in [11]; 5.19% in [12]. Also, the inhibition in [13] was determined as 7.89%; in assay [14], 3.15%; in assay [15] it was 5.01%; in [16], 2.42%; in assay [17], 6.09%; in assay [18], 3.89%. The inhibition in assay [19] stood at 5.23%; in assay [20], 2.53%.

`COc1cccc(-n2ncc3c(N/N=C/c4cccc(F)c4)ncnc32)c1`: the inhibition in [1] was -1.18%; in assay [2] it was -0.44%; in [3], -0.79%; in assay [4] it was 2.15%; in [5], 3.23%; in [6], 2.4%. Also, the inhibition in [7] came out at 3.95%; in assay [8], 1.69%; in [9] it was 2.08%; in [10], 0.34%; in assay [11], 2.09%; in assay [12], 1.84%. Besides, the inhibition in assay [13] is 2.56%; in assay [14] it was 1.59%; in [15] it was 1.07%; in assay [16] it was 2.2%; in assay [17], 2.55%; in assay [18] it was 2.85%. Further, the inhibition worked out at 3.5% in assay [19] and 1.48% in assay [20].

With `NCc1ccc(-c2nc(-c3ccc(Cl)c(O)c3)c(-c3ccncc3)[nH]2)cc1`, the inhibition in [1] is 4.23%; in [2] it was 0.72%; in assay [3], 1.93%; in [4], 0.03%; in assay [5], 2.4%; in assay [6] it was -0.25%. The inhibition in [7] was 3.58%; in [8], -0.67%; in assay [9] it was -2.14%; in assay [10], -0.61%; in assay [11], 2.17%; in assay [12], -0.88%. Also, the inhibition in assay [13] is 0.95%; in [14], -0.63%; in assay [15], 1.3%; in assay [16], -1.01%; in [17], -1.09%; in assay [18], 0.29%. For the same compound, the figures for the inhibition in [19] and in assay [20] were 1.53% and 0.47%, respectively.

Values taken from ChEMBL document CHEMBL1961873, “Compounds: GSK PKIS; Assays: Nanosyn kinase panel” (2012).
